The panel holds about 79,000 compounds, 15% with a hit somewhere; the sample as a whole holds those more often. Rule as the data show it: active = growth inhibition above about 70%; inactive = the rest.
What was measured:
[1] = NCI Yeast Anticancer Drug Screen. Data for the rad50 strain (AID 155);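 also: 0% = growth of vehicle-only cultures of the same strain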; details: S. cerevisiae rad50 strain growth inhibition; at 50.0 µM; stronger effect = higher value
Outline: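 Cells are treated with compound, grown, and their growth is then scored against vehicle-only cultures of the same repair-deficient yeast strain.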

[2] = NCI Yeast Anticancer Drug Screen. Data for the mec2-1 strain (AID 157); details: S. cerevisiae mec2-1 strain, at 50.0 µM, stronger effect = higher value
Outline: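 mec2-1 yeast strain, carrying an alteration in DNA damage repair or cell cycle control, was exposed to compounds; growth inhibition was measured relative to vehicle-treated controls.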

[3] = NCI Yeast Anticancer Drug Screen. Data for the sgs1 mgt1 strain (AID 161);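 also: 0% = growth of cultures given vehicle only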; details: S. cerevisiae sgs1 mgt1 strain, at 50.0 µM, stronger effect = higher value
Outline: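 Yeast cells carrying a defined DNA-repair defect were exposed to test compounds. Growth inhibition was measured relative to vehicle-treated controls.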

[4] = NCI Yeast Anticancer Drug Screen. Data for the cln2 rad14 strain (AID 165);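 also: 0% = growth equal to vehicle treated cultures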; details: S. cerevisiae cln2 rad14 strain, at 50.0 µM, stronger effect = higher value
Outline: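 Yeast carrying cln2 and rad14 alterations (cell cycle control and DNA damage repair) were exposed to compounds. Growth inhibition was measured against vehicle-treated controls.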

[5] = NCI Yeast Anticancer Drug Screen. Data for the bub3 strain (AID 167); details: S. cerevisiae bub3 mutant strain, at 50.0 µM, stronger effect = higher value
Outline: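 Part of a panel of yeast mutants defective in DNA damage repair or cell cycle regulation. Each strain is grown with compound, and inhibition is calculated relative to solvent-treated cultures.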

[6] = NCI Yeast Anticancer Drug Screen. Data for the mlh1 rad18 strain (AID 175); details: S. cerevisiae mlh1 rad18 strain growth inhibition; at 50.0 µM; stronger effect = higher value
Outline: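 Growth inhibition of the yeast strain was measured after compound exposure and expressed relative to vehicle-treated controls. The strain carries defined defects in DNA damage repair.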

Measured: growth inhibition

CC(CN1CCCC1)OC(=O)C(c1ccccc1)C1CCCC1 (configuration not stated)
inactive: [1] 6.15% | [2] -20.9% | [3] 20.1% | [4] -50.2% | [5] -4.85% | [6] -14.2%

Cc1ccc(N=N/C(=N/NC(=O)c2cc(Cl)ccc2C(=O)c2ccccc2)c2ccc(N(CCC#N)CCC#N)cc2C)cc1
inactive: [1] -8.5% | [2] 2.5% | [3] -18.5% | [4] -2.1% | [5] -23.6% | [6] 5.2%

Cc1ccc(-n2cnc(C(=N)C#N)c2N)cc1
inactive: [1] -15.6% | [2] -31.7% | [3] -10% | [4] -12.1% | [5] 9.55% | [6] -13.1%

O=C(c1ccccc1)C1C(c2ccccc2)N1C(=O)c1ccccc1 (configuration not stated)
inactive: [1] 9.8% | [2] 16.4% | [3] 6.35% | [4] -1.3% | [5] 35.6% | [6] 12.9%

CC1(C)CC(C(N)=O)C(C)(C)N1O (configuration not stated)
inactive: [1] 13% | [2] 7.55% | [3] 23.6% | [4] 17.9% | [5] 23.8% | [6] 7.1%

c1ccc(C(N2CCNCC2)N2CCNCC2)cc1
inactive: [1] -2.05% | [2] 8% | [3] 10.1% | [4] -3.6% | [5] -9.3% | [6] 17%

COc1cc(NCCCCCN2C(=O)c3ccccc3C2=O)c2ncccc2c1
inactive: [1] 13.9% | [2] 13.2% | [3] 17.4% | [4] 11% | [5] 10.7% | [6] 0.1%

O=[N+]([O-])c1ccc2nc(/C=C(\O)c3ccccc3)c(NC34CC5CC(CC(C5)C3)C4)nc2c1
inactive: [1] 16.4% | [2] -17.5% | [3] 13.9% | [4] -39.4% | [5] -17.8% | [6] -2.35%

CCN(CC)C(=O)C1=C(C)NC(C)=C(C(=O)N(CC)CC)C1
inactive: [1] -36.7% | [2] -55% | [3] -18.6% | [4] -22.1% | [5] -8.35% | [6] -68.5%

[O-][n+]1ccc(Cl)cc1
inactive: [1] -4.15% | [2] -14.8% | [3] -19% | [4] -15.2% | [5] -10.1% | [6] -9.35%

CCCCCCN1CCc2c(C)c(C#N)c3nc4ccccc4n3c21
inactive: [1] -8.45% | [2] -8.05% | [3] -0.95% | [4] 10.9% | [5] 19.1% | [6] 21.8%

CC(C)(C)c1ccc(OCCOCCOc2ccc(C(C)(C)C)cc2S(N)(=O)=O)c(S(N)(=O)=O)c1
inactive: [1] 0.35% | [2] -23.3% | [3] -19.8% | [4] 9.7% | [5] -3.5% | [6] -6.35%

CC(C)CCCC(C)C1CCC2C3CCC(O)C(C)(CCCO)C3CCC12C (configuration not stated)
inactive: [1] 2% | [2] -3.85% | [3] 11.9% | [4] 32.1% | [5] 15.3% | [6] 13.7%

NC(=O)Cc1c[nH]c2ccccc12
inactive: [1] 39.7% | [2] -3.95% | [3] 14.3% | [4] -37.2% | [5] 33.4% | [6] 48.6%

C/C(C=C1C(=O)NC(=S)NC1=O)=C\c1ccccc1
inactive: [1] 13.5% | [2] -2.55% | [3] 8.35% | [4] -4.55% | [5] -8.5% | [6] 14.1%

CCOc1ncnc2ccc(Cl)c(I)c12
inactive: [1] 12.2% | [2] 0.55% | [3] 24.6% | [4] 10.2% | [5] 35.9% | [6] 16.7%

O=C(CC1=NC2NN(c3ccccc3)C(=O)C2=C1CC(=O)C(c1ccccc1)c1ccccc1)C(c1ccccc1)c1ccccc1 (configuration not stated)
inactive: [1] 51.9% | [2] 17.9% | [3] 27.8% | [4] 32% | [5] 10.8% | [6] 48.5%

O=c1ccn(Cc2ccccc2)c(=O)[nH]1
inactive: [1] 25.6% | [2] -10.3% | [3] 4.35% | [4] -29.4% | [5] -3.95% | [6] 21.9%

CC(C)OC1CC1
inactive: [1] 4.65% | [2] -10.6% | [3] -10.5% | [4] 4.9% | [5] 11.7% | [6] -21%

COc1ccccc1-n1on1-c1ccccc1OC
inactive: [1] 4.3% | [2] 18.1% | [3] -3.4% | [4] -30.9% | [5] 9.75% | [6] 20.1%

CCOC(=O)c1c(N2CCCC2)ncn(Cc2ccccc2)c1=S
inactive: [1] 0.7% | [2] 12.4% | [3] 3.9% | [4] -7.75% | [5] 8.3% | [6] -5%

COC1(C)CCC2(O)C(=O)OC3C(O)COC32O1 (configuration not stated)
inactive: [1] -3.45% | [2] -4.9% | [3] 2.55% | [4] -1.3% | [5] -1.85% | [6] -4.55%

Cc1ccc(S(=O)(=O)N(c2cc(C)ccc2C)c2ccccc2N)cc1
inactive: [1] 58.6% | [2] 50.9% | [3] 41.8% | [4] 49.9% | [5] 20.9% | [6] 25.2%

COc1ccc(CN(C)C)c(C(O)c2ccccc2)c1 (configuration not stated)
inactive: [1] 9.2% | [2] -1.75% | [3] 0.7% | [4] 7.6% | [5] 9.5% | [6] 13.2%

O=C(O)c1ccccc1Nc1ccccc1
inactive: [1] 5.75% | [2] -22.1% | [3] 3.8% | [4] -22.4% | [5] -0.75% | [6] -10%

COC(=O)N/N=C(/Cc1occc(=O)c1O)C(=O)Nc1ccc([N+](=O)[O-])cc1[N+](=O)[O-]
inactive: [1] -11.1% | [2] -12.9% | [3] -26.4% | [4] 3.3% | [5] 5.25% | [6] 8.1%

CSc1cccc(N)c1
inactive: [1] -23.6% | [2] -12.4% | [3] -46.1% | [4] 6.1% | [5] -6.8% | [6] -5.65%

Cc1cc2[nH]c(=O)c(=O)[nH]c2cc1C
inactive: [1] 0.35% | [2] 4.05% | [3] 7.15% | [4] 17.7% | [5] -0.95% | [6] 2.55%

Cc1nc(C(=O)O)c(C(=O)O)[nH]1
inactive: [1] -4.4% | [2] -15.1% | [3] -10.9% | [4] -1.7% | [5] -7.75% | [6] 1.2%

CC(C)c1ccc(NC(=S)NCCO)cc1
inactive: [1] -7.95% | [2] -4% | [3] -21.7% | [4] -9.65% | [5] -4.1% | [6] -10.9%

CCOC(=O)C(N=Cc1ccc([N+](=O)[O-])cc1)C(O)c1ccc([N+](=O)[O-])cc1 (configuration not stated)
inactive: [1] 9.55% | [2] 5.15% | [3] 1.8% | [4] 14.9% | [5] 2.2% | [6] 7.75%

C[Si](C)(C)C#C[I+]c1ccccc1
inactive: [1] -27.6% | [2] -24.4% | [3] 12.7% | [4] 5.65% | [5] 8.95% | [6] -8.85%

O=C1NC(N2CCCCC2)=N/C1=C\c1cccs1
inactive: [1] 2.5% | [2] 2.2% | [3] -12.9% | [4] 7.05% | [5] -11.8% | [6] -29.4%

O=NN(C(=O)NCCCl)c1[nH]c(=O)ncc1I
inactive: [1] -8.65% | [2] -9.7% | [3] -13.9% | [4] -25.2% | [5] 3.05% | [6] -6.1%

CCCCCCC(O)Cc1ccccc1 (configuration not stated)
inactive: [1] 5.95% | [2] 5.1% | [3] -5.5% | [4] -12.3% | [5] -24.9% | [6] 1.2%

O=C(O)CCSC1=CC(=O)C(SCCC(=O)O)=CC1=O
inactive: [1] 5.35% | [2] -13.2% | [3] -1.4% | [4] -75.7% | [5] 4.9% | [6] -15.2%

N#CC(C(=O)CCC(=O)C(C#N)c1c(Cl)cccc1Cl)c1c(Cl)cccc1Cl (configuration not stated)
inactive: [1] -18.3% | [2] 7.3% | [3] -12.5% | [4] -41.5% | [5] 6.55% | [6] -11.1%

C1CCC(C(CCCCC(C2CCCCC2)C2CCCCC2)C2CCCCC2)CC1
inactive: [1] 46.5% | [2] -3.8% | [3] 27.2% | [4] 16.1% | [5] -0.7% | [6] -2.6%

O=[N+]([O-])C(/C=C(\Cl)[N+](=O)[O-])=C(N1CCCCC1)N1CCCCC1
inactive: [1] 10.8% | [2] -1.8% | [3] 5.85% | [4] -5.55% | [5] 26.2% | [6] 18.1%

CCOC(=O)C(C(C)=O)C(CC(=O)OC)NC(=O)OCc1ccccc1 (configuration not stated)
inactive: [1] -24.5% | [2] -21.9% | [3] -60.6% | [4] -57.2% | [5] -32.2% | [6] -35.5%

OC(CBr)CBr
inactive: [1] 1.8% | [2] -7.45% | [3] 0.4% | [4] -42.8% | [5] -3.05% | [6] 9.9%

COC(=O)C1(CC(=O)c2cc(Cl)ccc2Cl)NC(=S)NC(=O)C1C#N (configuration not stated)
inactive: [1] 19.9% | [2] -9.1% | [3] -8.15% | [4] 30.5% | [5] -6.75% | [6] 2.1%
